Screening results deposited in PubChem by National Center for Advancing Translational Sciences (NCATS).
RECQ1 inh-1 = inhibitors of human RECQ1 DNA helicase; Potency, µM (titrated, usually from 57.3 µM), inactives show at the highest dose activity, negative = inhibition, actives largely listed as inhibitors; P46063; RECQ1 DNA unwinding, red fluorescence kinetic read; actives 0.54% (n = 240,000); AID 2549;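 further: plate controls were vehicle for no effect and no enzyme for full effect; nearly all actives have a fitted effect of over 30% in size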
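50 nM RECQ1T1 preincubated 15 min with compound in Tris pH 8.0 buffer with MgCl2, DTT, Tween-20 and 2.5 ug/ml poly(dI-dC); started with 200 nM TAMRA/BHQ-2 forked duplex and 2 mM ATP. Unwinding read as fluorescence (525/598 nm), two reads 2 h apart.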
TDP1 block = blocks human tyrosyl-DNA phosphodiesterase 1. Potency, µM (highest dose often 130 µM), for the others: at the highest dose activity change, negative = inhibition, hits mostly inhibitors. actives 0.28% (n = 350,000). Q9NUW8. recombinant TDP1, AlphaScreen DNA substrate cleavage. AID 485290; further: on the % scale 0 is the no-effect control and ±100 the full control effect; nearly all actives have a fitted effect of over 40% in size
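E. coli-derived human Tdp1, 1 nM final. Cpd preinc 15 min RT; substrate 15 nM final, 5 min RT; AS bead mix 10 ug/ml final, 10 min RT. Signal loss = tyrosine-FITC cleavage. No-enzyme wells = max signal.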
BLM inh = blocks DNA unwinding by human BLM helicase; P54132; recombinant BLM DNA unwinding, fluorescence dequenching; Potency, µM (titrated, usually from 56.1 µM), without a hit: at the top dose activity change, negative = inhibition, most hits filed as inhibitors; actives 0.2% (n = 350,000); AID 2528;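 further: plate controls were vehicle for no effect and no enzyme for full effect; nearly all actives have a fitted effect of over 35% in size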
FEN1 inh-1 = inhibitors of human flap endonuclease 1; P39748; Recombinant FEN1 flap cleavage, fluorescence, 15 min; Potency, µM (titrated, usually from 114 µM), for the others: top-dose activity change, negative = inhibition, usual class: inhibitors; actives 0.35% (n = 390,000); further: on the % scale 0 is the no-effect control and ±100 the full control effect; nearly all actives have a fitted effect of over 65% in size
Target sequence (P39748 whole entry, looked up): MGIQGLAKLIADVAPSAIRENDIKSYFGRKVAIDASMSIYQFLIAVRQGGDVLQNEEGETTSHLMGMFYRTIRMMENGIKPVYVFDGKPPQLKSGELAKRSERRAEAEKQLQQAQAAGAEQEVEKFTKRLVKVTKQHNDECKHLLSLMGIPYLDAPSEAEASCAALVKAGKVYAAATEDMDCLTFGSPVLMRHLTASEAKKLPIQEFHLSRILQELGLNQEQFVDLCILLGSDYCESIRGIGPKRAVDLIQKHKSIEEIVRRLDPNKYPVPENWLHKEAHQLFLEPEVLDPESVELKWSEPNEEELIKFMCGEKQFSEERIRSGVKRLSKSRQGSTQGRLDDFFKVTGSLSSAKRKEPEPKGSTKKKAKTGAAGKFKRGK
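FEN1 at 10 nM, compound pretreatment for 15 min (room temperature), 50 nM final substrate to initiate; endpoint reads at 0 and 15 min; DMSO-only plates used as vehicle background.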
APEX1 inh = inhibitors of human APE1 endonuclease; recombinant APE1, TAMRA/BHQ-2 abasic DNA cleavage fluorescence; Potency, µM (titrated, usually from 65.8 µM), without a hit: top-dose activity change, negative = inhibition, most hits filed as inhibitors; actives 0.35% (n = 350,000); AID 2517;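 further: plate controls were vehicle for no effect and reference inhibitor for full effect; nearly all actives have a fitted effect of over 55% in size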
Target sequence (P27695 whole entry, looked up): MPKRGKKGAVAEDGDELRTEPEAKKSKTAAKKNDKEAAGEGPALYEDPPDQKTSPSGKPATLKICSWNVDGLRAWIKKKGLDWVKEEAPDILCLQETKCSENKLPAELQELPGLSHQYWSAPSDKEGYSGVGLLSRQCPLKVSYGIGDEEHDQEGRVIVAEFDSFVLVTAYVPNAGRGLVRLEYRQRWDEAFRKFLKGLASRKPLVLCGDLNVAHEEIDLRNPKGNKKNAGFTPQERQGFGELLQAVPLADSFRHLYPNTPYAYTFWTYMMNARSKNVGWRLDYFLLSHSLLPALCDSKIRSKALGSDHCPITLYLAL
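Compound pre-exposure to 0.75 nM APE1, 15 min at ambient temperature. Reaction initiated with 50 nM TAMRA/BHQ-2 THF substrate, read immediately in kinetic mode, 525 nm excitation, 598 nm emission.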
RECQ1 conf = confirmation of human RECQ1 helicase inhibitors | shares compounds with RECQ1 inh-1 | RECQ1 helicase DNA unwinding, fluorescence | Potency, µM (doses to about 229 µM), for the others: at the highest dose activity change, negative = inhibition, usual class: inhibitors | actives 28% (n = 610); further: on the % scale 0 is the no-effect control and ±100 the full control effect; nearly all actives have a fitted effect of over 45% in size
ADP FP counter = counter-screen for RECQ1 inhibitors: ADP displacement. shares compounds with RECQ1 inh-1. ADP fluorescence polarization displacement counterscreen. Potency, µM (top dose mostly 228 µM), for inactives: top-dose activity change, negative = inhibition, most hits filed as inhibitors. actives 27% (n = 530). AID 2711; further: on the % scale 0 is the no-effect control and ±100 the full control effect; nearly all actives have a fitted effect of over 45% in size
RECQ1 inh-2 = RECQ1 helicase inhibition confirmed, round 2. shares compounds with RECQ1 inh-1. actives 15% (n = 1,100). recombinant RECQ1 DNA unwinding, red fluorescence. AID 504841. Potency, µM (highest dose often 119 µM), without a hit: at the top dose activity, negative = inhibition, most hits filed as inhibitors; further: on the % scale 0 is the no-effect control and ±100 the full control effect; nearly all actives have a fitted effect of over 50% in size
FEN1 inh-2 = confirmation of human FEN1 inhibitors | shares compounds with FEN1 inh-1 | FEN1 flap cleavage, TAMRA/BHQ2 fluorogenic DNA substrate | Potency, µM, hits mostly inhibitors | actives 79% (n = 880) | AID 720498; further: nearly all actives have a fitted effect of over 60% in size
Starred values were filed as active, the others as inactive; i = inactive; ? = inconclusive; . = not tested or not shown; ! = not active in a repeat; [ ] = another dose, or the depositor's remark. Rows were chosen to be rich in hits. Some 0.92% of all compounds tested hit in one or more screens of this group. The call rests on the fitted dose curve; in most records, active means well fitted curve in the direction sought with a large enough effect; inconclusive means small, poorly fitted or top-dose-only effect, or another doubt; inactive means no such curve, though single readings can be large; an effect the other way counts as inactive or inconclusive. Potency means the concentration at half of the fitted maximal effect.

SMILES	RECQ1 inh-1	TDP1 block	BLM inh	FEN1 inh-1	APEX1 inh	RECQ1 inh-2	FEN1 inh-2	others
N#CC1=C(N)n2c(s/c(=C\c3cccs3)c2=O)=C(C#N)C1c1cccs1 (configuration not stated)	?	-11.0%	-17.9%	?	-7.1%	.	.
COc1ccc(C(=O)Nc2cccnc2Cl)cc1OC	.	.	-1.7%	-5.3%	7.4%	.	.
O=C(O)c1cc(O)c2c(c1)C(=O)c1cccc(O)c1C2=O	3.16µM*!	-2.7%	35.5µM*!	?	0.316µM*	.	4.26*	RECQ1 conf=126µM*;ADP FP counter=7.94µM*
O=C1c2ccc3c4c(ccc(c24)C(=O)N1CCCCO)C(=O)N(CCCCO)C3=O	7.08µM*	5.3%	-0.8%	?	?	50.1µM*	30.1*
CCCCCCC#CC1C=CC(Oc2ccc(C=O)cc2)C(CO)O1 (configuration not stated)	i[11.5 µM]	0.5%[21 µM]	-0.5%[12.4 µM]	.	?	.	.
Cc1ccc(NC(=O)CN2C(=O)N/C(=C/c3ccc(C)s3)C2=O)cc1	-0.5%	-1.9%	1.9%	-0.7%	16.1%	.	.
CC(C)c1nc(N2CCN(C(=O)c3ccccc3)CC2)c(C#N)c2c1COC(C)(C)C2	i	4.4%	-0.6%	-18.5%	0.1%	.	.
N=C1/C(=C/c2ccc(-c3cccc(C(=O)O)c3)o2)C(=O)N=C2SC=C(c3ccccc3)N12	?	35.5µM*	?	?	?	?	23.9*
CC1=CN2C(=N)/C(=C/c3ccc([N+](=O)[O-])o3)C(=O)N=C2S1	28.2µM*	2.6%	-17.8%	56.2µM*	?	?	67.5*
Cn1c(N)c(C(=O)COC(=O)c2cc(-c3ccco3)nc3ccccc23)c(=O)n(C)c1=O	28.2µM*	-5.1%	-14.8%	39.8µM*	?	?	67.5*
Cc1ccc(Oc2nc3ccccn3c(=O)c2/C=C(\C#N)C(=O)Nc2c(C)n(C)n(-c3ccccc3)c2=O)c(C)c1	-0.9%	1.1%	-3.6%	1.3%	1.9%	.	.	RECQ1 conf=-2.3%;ADP FP counter=9.9%
COC(=O)c1sc2ccccc2c1NC(=O)c1ccc(S(=O)(=O)N2CCCCC2C)cc1 (configuration not stated)	5.2%	2.6%	-4.4%	-10.3%	-4.9%	.	.	RECQ1 conf=4.4%;ADP FP counter=-5.2%
N#Cc1c(-c2ccco2)cc(-c2ccccc2)[nH]c1=O	22.4µM*	.	?	-31.2%	31.6µM*	.	75.7*	RECQ1 conf=?;ADP FP counter=?
CCN1CCN(c2nc(Nc3ccc(NC(C)=O)cc3)nc(Nc3ccc(NC(C)=O)cc3)n2)CC1	31.6µM*	-4.3%	17.8µM*	?	-4.2%	22.4µM*	?
CCCCN(CCCN)c1ccc(Br)cn1	.	.	.	-17.2%	.	.	.
Cc1ccc(NC(=O)N/C=C/c2ccco2)cc1	?	-13.2%	-0.5%	-15.1%	?	?	.
COc1cccc(-n2c(SCc3cc(=O)oc4cc(O)c(O)cc34)nc3ccccc3c2=O)c1	25.1µM*	-3.0%	10µM*	50.1µM*	10µM*	12.6µM*	26.9*
C=C1c2cccc(O)c2C(O)=C2C(=O)[C@]3(O)C(O)=C(C(N)=O)C(=O)[C@@H](N(C)C)[C@@H]3[C@@H](O)[C@H]12	7.94µM*	.	-11.1%	?	2.51µM*	-6.8%	33.8*	RECQ1 conf=?;ADP FP counter=7.08µM*
CC[C@H](C)[C@H](NC(=O)[C@H](Cc1ccc(O)cc1)NC(=O)[C@@H]1CCCN1C(=O)[C@@H](N)CCCN=C(N)N)C(=O)N[C@@H](CC(C)C)C(=O)O	9.9%	8.9%	0.3%	.	-2.3%	.	.
COc1ccc(OC)c(Nc2nc(NCCCN(C)C)nc(N)c2[N+](=O)[O-])c1	?	2.5%	?	12.6µM*	?	?	47.8*
COC(=O)C1=C(C)N(c2cccc3ccccc23)C(=O)C1	?	4.3%	-0.3%	5.2%	-1.2%	-19.7%	.
Clc1ccc2c(ccc[n+]2CCC2CCCCC2)c1	.	.	.	0.0%	.	.	.
Cc1noc(C)c1COc1ccc(C(=O)Nc2ccccn2)cc1	.	4.3%[56.1 µM]	-2.0%	-10.7%	17.3%	.	.
CO[C@H]1COC(=O)[C@H](C)NC(=O)[C@@H](C)COC(=O)[C@H]2CCCN2C(=O)C/C=C\[C@H]1C	i[11.5 µM]	1.6%[21 µM]	-1.8%[12.4 µM]	.	4.7%[12.4 µM]	.	.
Cc1c(Cl)cccc1NS(=O)(=O)c1ccc2c(c1)C1C=CCC1C(c1ccc(C(=O)O)cc1)N2 (configuration not stated)	28.2µM*	.	?	25.1µM*	-9.7%	?	60.1*
SMILES	RECQ1 inh-1	TDP1 block	BLM inh	FEN1 inh-1	APEX1 inh	RECQ1 inh-2	FEN1 inh-2	others
O=C(O)CC(CCc1ccccc1)OC1OC(CO)C(O)C(O)C1O (configuration not stated)	3.55µM*	.	-9.1%	7.94µM*	0.355µM*	.	26.9*	RECQ1 conf=-10.6%[114 µM]
O=C1c2cccc3c([N+](=O)[O-])ccc(c23)C(=O)N1c1ccccn1	-0.6%	-7.7%	-0.9%	-12.0%	-7.9%	.	.
COc1cc(/C=N/N2C(=O)CSC2=S)cc(Br)c1O	35.5µM*	?	-6.3%	79.4µM*	?	.	42.6*	RECQ1 conf=?
COC(=O)c1cc(O)cc(OC)c1Oc1cc(C)cc(O)c1C(=O)O	22.4µM*	.	8.91µM*	50.1µM*	0.631µM*	5.01µM*	75.7*
O=C(CCCN1C(=O)/C(=C\c2ccco2)SC1=S)Nc1ccc2ccccc2c1	-19.0%	7.9%	-24.8%	-3.8%	-11.3%	.	.
Cn1cnnc1SCC(=O)Nc1sc2c(c1C(N)=O)CCC2	31.6µM*	.	?	31.6µM*	?	?	?
CC(C)c1cccc(-c2ccc3c(c2)S(=O)(=O)c2cccc(C(=O)NCc4ccccc4Cl)c2C3=O)c1	.	-1.0%	.	14.2%	6.9%	.	.
CCc1ccc(C(C)NC(=O)C2CCCO2)cc1 (configuration not stated)	.	2.5%	-7.4%	10.1%	6.8%	.	.
C/C(C/C(C)=C1/SC(=S)NC1=O)=C1\SC(=S)NC1=O	14.1µM*	.	95.9%	12.6µM*	?	.	19*	RECQ1 conf=?
